# From article PMC4336329 (PLoS ONE, 2015)
# The whole screen tested about 310,000 compounds, of which about 14,000 (4.5%) showed an effect of 50% or more. Effects have a minus sign here. Many of the other results were omitted from the sample, so strong results are more common in it than they were.
# Target: human ether-à-go-go-related gene (hERG) potassium channel (human, UniProt Q12809)
# Experiment: primary screen, population patch clamp on CHO cells stably expressing hERG; higher = less effect of the substance
# 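Further: peak tail current of the secondary pulse compared with the same well before compound.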
# Chain of human ether-à-go-go-related gene (hERG) potassium channel (Q12809 whole entry, looked up): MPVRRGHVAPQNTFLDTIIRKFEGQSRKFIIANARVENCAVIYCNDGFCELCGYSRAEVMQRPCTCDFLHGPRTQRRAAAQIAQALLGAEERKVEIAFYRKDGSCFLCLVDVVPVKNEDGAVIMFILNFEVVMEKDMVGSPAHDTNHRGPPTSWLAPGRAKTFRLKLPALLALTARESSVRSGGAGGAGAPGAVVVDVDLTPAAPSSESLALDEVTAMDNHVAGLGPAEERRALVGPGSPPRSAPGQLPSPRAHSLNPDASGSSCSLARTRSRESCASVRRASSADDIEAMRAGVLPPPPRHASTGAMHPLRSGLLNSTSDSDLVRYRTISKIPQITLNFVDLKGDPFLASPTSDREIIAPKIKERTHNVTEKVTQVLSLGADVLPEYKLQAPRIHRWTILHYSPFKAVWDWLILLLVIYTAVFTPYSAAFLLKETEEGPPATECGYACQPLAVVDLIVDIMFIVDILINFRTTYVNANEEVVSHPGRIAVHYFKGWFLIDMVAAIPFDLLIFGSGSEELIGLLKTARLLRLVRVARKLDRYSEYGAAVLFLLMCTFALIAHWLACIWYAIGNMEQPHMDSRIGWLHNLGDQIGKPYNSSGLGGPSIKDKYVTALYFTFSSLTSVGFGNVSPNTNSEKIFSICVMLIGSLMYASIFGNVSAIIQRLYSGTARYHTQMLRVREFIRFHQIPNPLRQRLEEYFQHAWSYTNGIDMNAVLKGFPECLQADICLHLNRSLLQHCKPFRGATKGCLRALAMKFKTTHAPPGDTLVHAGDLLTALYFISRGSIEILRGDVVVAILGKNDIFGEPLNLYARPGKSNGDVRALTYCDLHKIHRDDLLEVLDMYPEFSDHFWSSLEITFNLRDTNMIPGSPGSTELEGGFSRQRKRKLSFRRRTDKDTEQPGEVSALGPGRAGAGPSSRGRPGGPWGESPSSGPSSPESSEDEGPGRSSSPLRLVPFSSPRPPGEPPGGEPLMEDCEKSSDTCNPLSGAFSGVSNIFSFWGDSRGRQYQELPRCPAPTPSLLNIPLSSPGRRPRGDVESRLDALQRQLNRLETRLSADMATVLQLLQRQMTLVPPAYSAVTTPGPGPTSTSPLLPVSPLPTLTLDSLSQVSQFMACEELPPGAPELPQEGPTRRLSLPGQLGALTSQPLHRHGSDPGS
row,SMILES,"hERG current change (%, negative = inhibition) at 10uM [%]"
1,CCn1cc(C(=O)N2CCN(c3ccccn3)CC2)c2cc(OC)c(OC)cc2c1=O,-14.4
2,COc1ccc(C(=O)Nc2ccccc2NC(=O)c2ccco2)c(OC)c1,-21.9
3,CCn1c(SCc2ccc(Cl)c(Cl)c2)nnc1C(C)NC(=O)c1ccc(OC)cc1 (stereo not shown),10
4,CCOC(=O)c1c(C)c(C(=O)Nc2ccc(N(C)C)cc2)c(C)n1CC,-1.83
5,COc1cc(C(C)=O)ccc1OCC(O)CN1CCN(c2c(C)cccc2C)CC1 (stereo not shown),-60.3
6,COc1ccccc1NC(=O)CN1CCN(C(=O)c2ccco2)CC1,-22
7,O=C(Nc1ccccc1OC(F)F)C1CCCN1C(=O)c1cccs1 (stereo not shown),1.98
8,COc1ccc(C)cc1NC(=O)COCC(=O)O,-8.48
9,CCOc1ccc(-c2nc(CSCC(=O)NCCN3CCOCC3)c(C)o2)cc1,11.3
10,CC1(C)Cc2c(cnn2-c2ccc(F)cc2)C(NC(=O)c2ccoc2)C1 (stereo not shown),-89.1
11,CC(=O)Nc1ccc(NC(=O)C2CCN(c3c(Cc4ccccc4)c(C)nc4ncnn34)CC2)cc1,2.74
12,O=C(CN1C(=O)NC2(CCCC2)C1=O)OCCOc1cccc(Cl)c1,-7.43
13,Cc1ccc(CCNC(=O)CN2C(=O)COc3ccc(S(=O)(=O)N4CCC(C)CC4)cc32)cc1,8.66
14,Cc1ccc(C2(c3ccccc3)NC(=O)N(CC(=O)NCc3ccccc3)C2=O)cc1C (stereo not shown),-23
15,CCOC(=O)C(CC)Sc1ncnc2nc[nH]c12 (stereo not shown),-12.4
16,O=C(Nc1ccc(Cl)cc1)N1CCN(c2ncccn2)CC1,-13.2
17,Cc1cc(N2CCN(c3ccccn3)CC2)n2nc(C)nc2n1,-51.4
18,O=C(Nc1cccc2ncccc12)c1ccccc1Cl,18.6
19,Cc1cc(NC(=O)CSc2nc3ccc(Cl)cc3[nH]2)no1,9.82
20,OCCNc1c2ccccc2nc2ccccc12,-31

row,SMILES,"hERG current change (%, negative = inhibition) at 10uM [%]"
1,Cc1onc(-c2ccccc2)c1C(=O)OCc1nnc(-c2ccccc2)o1,-15.6
2,CC(C)(C)n1nnnc1C(c1ccc(F)cc1)N1CCN(Cc2ccc3c(c2)OCO3)CC1 (stereo not shown),-37.8
3,O=C(O)CCN=C1CCCc2ccccc2N1,7.26
4,CCOc1ccc(C(=O)Nc2c(C(N)=O)oc3ccccc23)cc1,11.9
5,CC(=O)Nc1ccc(S(=O)(=O)NC2(C(F)(F)F)NC(=O)N(C3CCCCC3)C2=O)cc1 (stereo not shown),2.87
6,Cc1nc(-n2nnc3ccccc32)c2c3c(sc2n1)CCCC3,-50.1
7,O=C(CN(C(=O)c1csnn1)c1cccc2c1CCCC2)NCc1ccc(F)cc1,-57.7
8,COc1cccc(-c2nc(CS(=O)(=O)CC(=O)NC3CC3)c(C)o2)c1,16.1
9,Cn1c2c(c(=O)c3ccccc31)CCCC2,-4.88
10,COc1ccccc1-c1nc(SCC(=O)O)n[nH]1,-1.65
11,CCn1ccnc1CN1CCC(CO)(CCOc2ccccc2)CC1,-8.02
12,Cc1ccccc1C(=O)c1ccc2c(c1)n(C)c(=O)n2C,2.11
13,CN(C)CCCN1c2ccccc2Sc2ccc(Cl)cc21.Cl,-42.2
14,O=C1CC2(CCN(C(=O)c3cccc(Br)c3)CC2)Oc2ccccc21,-85.5
15,CCCn1c(SCC(=O)NC2CCCCC2)nnc1-c1ccncc1,4.24
16,COc1ccc(CN2CCN(Cc3ccccc3C(F)(F)F)CC2)c(OC)c1.O=C(O)C(=O)O,-74.2
17,CCOC(=O)c1cnc2ccc(OCC)cc2c1NCCN1CCOCC1.Cl,-67.9
18,CC(=O)N1CCN(c2ccc(NC(=O)c3ccc(OCc4ccccc4)cc3)cc2)CC1,16.7
19,CCN1CCCC1CNCc1cccc(OC)c1OCc1ccccc1F.Cl (stereo not shown),-54.4
20,O=C(c1ccc(Br)cc1)N1CCC2(CC1)NCCc1[nH]cnc12,-65.8

row,SMILES,"hERG current change (%, negative = inhibition) at 10uM [%]"
1,CC1CCCCN1C(=O)c1ccc(S(=O)(=O)N2CCCCC2C)cc1 (stereo not shown),-9.35
2,Cc1ccc(C)c(OC(=O)C2CSC3(C)CCC(=O)N23)c1C (stereo not shown),-7.46
3,Cl.O=C(O)C1=CCNCC1,17.6
4,CCCCCc1c(O)c2ccccc2[nH]c1=O,7.97
5,CCC(CC)C(=O)Nc1ccc(Nc2ccccc2)cc1,8.32
6,COc1ccccc1N1CCN(C2CCN(C(=O)c3ccc(F)cc3)CC2)CC1,-61
7,CC(c1nnc(SCC(=O)N2CC(=O)Nc3ccccc32)n1Cc1ccccc1)N(C)C (stereo not shown),5.73
8,COc1cccc(NC(=S)NCCCN2CCOCC2)c1,16.7
9,O=C(c1cccc(F)c1)N1CCC(c2nc3ccccc3s2)CC1,-49.9
10,Cc1cccc(NC(=O)c2cc([N+](=O)[O-])ccc2NCC2CCCO2)n1 (stereo not shown),-80.9
11,Cc1nc(-c2ccc(C(=O)Nc3cccc(Br)c3)cc2)cs1,7.02
12,CCc1ccc(NC(=O)C/C(C)=N/NC(=O)COc2ccccc2C)cc1,-53.2
13,CC(C)(C#N)NC(=O)c1ccco1,4.37
14,O=C(CSC1CN(C(c2ccccc2)c2ccccc2)C1)N/N=C/c1ccccc1,1.64
15,CSc1ccc(-c2nc(CN(C)C3CCOC3)c(C)o2)cc1 (stereo not shown),-31.4
16,CN(CC(=O)Nc1cccc(F)c1)C(=O)c1ccccc1CCc1ccccc1,3.08
17,CCN(CC)CCCNC(=O)C1CCC(CNS(=O)(=O)c2c(C)cc(C)cc2C)CC1 (stereo not shown),-13.5
18,CN1CCN(CCC(=O)N/N=C/c2cc([N+](=O)[O-])ccc2O)CC1,1.18
